Data on five molecules can be found in PubChem BioAssay.

Active and inactive are the calls of the source.

Test [1] in a line: small molecules captured by biotinylated probe aFSTL3 – biochemical, small-molecule microarray, fluorescence 635/667, stem cell growth factor project, primary screen (AID 1064).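 Note: measures binding of the biotinylated anti-FSTL3 antibody to printed compounds.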 Conditions: higher = more signal.
A short description of test [2]: binders from COS7 lysate, DM2A8 probe, primary screen, torsin A project, cell lysate, small-molecule microarray, fluorescence 635/667 (AID 1065). The settings on record: higher = more signal, COS7 lysate expressing mutant human TOR1A.
Test [3] is described as follows: small molecules captured by biotinylated probe aFGF2 – biochemical, small-molecule microarray, fluorescence 635/667, stem cell growth factor project, primary screen (AID 1067).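 Note: measures binding of biotinylated aFGF2 protein to printed compounds on slides; z-score merges feature fluorescence and signal-to-noise across triplicate slides.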 The settings on record: higher = more signal.
Test [4] is described as follows: small molecules captured by biotinylated probe aFGF10 – biochemical, small-molecule microarray, fluorescence 635/667, stem cell growth factor project, primary screen (AID 1071).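 Note: score merges 667 nm spot intensity and signal to noise from triplicate slides.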 Conditions: higher = more signal.
Test [5] has as its target Neurogenic locus notch homolog protein 2 (Homo sapiens) (UniProt Q04721). In words: small molecules binding Notch2 protein – biochemical, small-molecule microarray, 635 nm fluorescence, stem cell growth factors, primary screen (AID 1073). Conditions: higher = more signal.
Test [6] has as its target Pro-neuregulin-1, membrane-bound isoform (Homo sapiens) (UniProt Q02297). In words: small molecules binding neuregulin-1 protein – biochemical, small-molecule microarray, fluorescence 635/667, psychiatric disease protein project, primary screen (AID 1075).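 Note: score combines 667 nm spot fluorescence with signal to noise.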 Conditions: NRG1 binding, 635 nm fluorescence, higher = more signal.
In test [7] the test system is Neuregulin-1 EGF-like domain. In words: small molecules binding NRG1 EGF domain – biochemical, small-molecule microarray, 635 nm fluorescence, primary screen (AID 1081).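 Note: binding of the protein to compounds printed on small-molecule microarray slides.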 Conditions: higher = more signal.
Test [8] is described as follows: FRG1 expression reporter modulators in myotubes – cell-based, C2C12 myotubes, firefly/Renilla luciferase, luminescence, FRG1 inhibition for FSHD, primary screen (AID 1084). The settings on record: FRG1 promoter luciferase, higher = more signal, called active from +8 up or from −8 down.
The nature of test [9]: small molecules captured by biotinylated probe aFST – biochemical, small-molecule microarray, fluorescence 635/667, stem cell growth factor project, primary screen (AID 1086).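 Note: score merges 667 nm fluorescence with signal-to-noise of each printed compound spot.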 Conditions: higher = more signal.
The nature of test [10]: binders of probe aHhip on microarray, primary screen, stem cell growth factor project, biochemical, small-molecule microarray, fluorescence 635/667 (AID 1087).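 Note: score merges spot fluorescence at 667nm with spot signal to noise ratio.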 The settings on record: higher = more signal.
Test [11] concerns PRMT1 (protein arginine N-methyltransferase 1). In words: small molecules binding arginine methyltransferase PRMT1 – biochemical, small-molecule microarray, 635 nm fluorescence, primary screen (AID 1088).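 Note: binding of Prmt1 protein to compounds spotted on small-molecule microarray slides.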 Conditions: higher = more signal.
Test [12] in a line: growth effects on S. cerevisiae YJM789 – YJM789 clinical isolate, OD600, 24 h, basal, primary screen (AID 1089).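 Note: growth of clinical yeast isolate S. cerevisiae YJM 789 seeded 1000 cells per well; test concentration not given here.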 The settings on record: higher = more signal, called active from +8 up or from −8 down.
The nature of test [13]: S. pombe growth modifiers, basal conditions – strain 972, OD600, 24 h, no modulator, primary screen (AID 1090).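 Note: basal condition with compound alone and no growth modifier present; test concentration not given here.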 Conditions: S. pombe 972 growth, higher = more signal, called active from +8 up or from −8 down.
The nature of test [14]: budding yeast growth modifiers under rapamycin – strain BY4716, OD600, 96 h, primary screen (AID 1091). Note: test concentration not given here. Conditions: S. cerevisiae BY4716 + rapamycin, higher = more signal, called active from +8 up or from −8 down.
For test [15], the target named is Torsin-1A-interacting protein 2 (Homo sapiens) (UniProt Q8NFQ8). In words: small molecules binding lysate-expressed LULL1 – cell lysate, human LULL1 lysate, 635/667 nm fluorescence, primary screen (AID 1092).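 Note: probe is lysate of COS7 cells overexpressing human LULL1; score merges per-feature 667 nm fluorescence with signal-to-noise.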 Conditions: small-molecule microarray, hLULL1 lysate binding, 635 nm fluorescence; higher = more signal.
Test [16] can be described thus: optical density change of DRC41 E. coli – strain DRC41, OD650, 24 h, E. coli filamentation project, primary screen (AID 1093).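 Note: MC1000 strain lacking acrAB efflux and sulA so SOS filamentation is blocked; test concentration not given here.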 Conditions: E. coli DRC41 growth, higher = more signal, called active from +8 up or from −8 down.
The nature of test [17]: probe aLefty2 binding to arrayed compounds – biochemical, biotinylated probe, 635/667 nm fluorescence, primary screen (AID 1094).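 Note: score merges spot fluorescence near 667 nm with spot signal-to-noise ratio.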 Conditions: small-molecule microarray, higher = more signal.
The subject of test [18] is Noggin (protein binding on small-molecule microarray). In words: small molecules binding Noggin protein – biochemical, 635/667 nm fluorescence, primary screen (AID 1095).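 Note: score merges 667 nm feature fluorescence with signal to noise over triplicate slides.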 Conditions: 635 nm fluorescence, higher = more signal.
The target of test [19] is Neurogenic locus notch homolog protein 3 (Homo sapiens) (UniProt Q9UM47). In words: small molecules binding NOTCH3 protein – biochemical, 635/667 nm fluorescence, primary screen (AID 1096). Conditions: small-molecule microarray, 635 nm fluorescence, higher = more signal.
A short description of test [20]: probe aEGFR binding to arrayed compounds – biochemical, biotinylated probe, 635/667 nm fluorescence, primary screen (AID 1097).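 Note: probe is a biotinylated anti-EGFR antibody binding compounds printed on slides; score combines fluorescence near 667 nm and signal to noise of each spot.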 Conditions: small-molecule microarray, higher = more signal.

Neurogenic locus notch homolog protein 3 (Homo sapiens), sequence (Q9UM47 whole entry, looked up): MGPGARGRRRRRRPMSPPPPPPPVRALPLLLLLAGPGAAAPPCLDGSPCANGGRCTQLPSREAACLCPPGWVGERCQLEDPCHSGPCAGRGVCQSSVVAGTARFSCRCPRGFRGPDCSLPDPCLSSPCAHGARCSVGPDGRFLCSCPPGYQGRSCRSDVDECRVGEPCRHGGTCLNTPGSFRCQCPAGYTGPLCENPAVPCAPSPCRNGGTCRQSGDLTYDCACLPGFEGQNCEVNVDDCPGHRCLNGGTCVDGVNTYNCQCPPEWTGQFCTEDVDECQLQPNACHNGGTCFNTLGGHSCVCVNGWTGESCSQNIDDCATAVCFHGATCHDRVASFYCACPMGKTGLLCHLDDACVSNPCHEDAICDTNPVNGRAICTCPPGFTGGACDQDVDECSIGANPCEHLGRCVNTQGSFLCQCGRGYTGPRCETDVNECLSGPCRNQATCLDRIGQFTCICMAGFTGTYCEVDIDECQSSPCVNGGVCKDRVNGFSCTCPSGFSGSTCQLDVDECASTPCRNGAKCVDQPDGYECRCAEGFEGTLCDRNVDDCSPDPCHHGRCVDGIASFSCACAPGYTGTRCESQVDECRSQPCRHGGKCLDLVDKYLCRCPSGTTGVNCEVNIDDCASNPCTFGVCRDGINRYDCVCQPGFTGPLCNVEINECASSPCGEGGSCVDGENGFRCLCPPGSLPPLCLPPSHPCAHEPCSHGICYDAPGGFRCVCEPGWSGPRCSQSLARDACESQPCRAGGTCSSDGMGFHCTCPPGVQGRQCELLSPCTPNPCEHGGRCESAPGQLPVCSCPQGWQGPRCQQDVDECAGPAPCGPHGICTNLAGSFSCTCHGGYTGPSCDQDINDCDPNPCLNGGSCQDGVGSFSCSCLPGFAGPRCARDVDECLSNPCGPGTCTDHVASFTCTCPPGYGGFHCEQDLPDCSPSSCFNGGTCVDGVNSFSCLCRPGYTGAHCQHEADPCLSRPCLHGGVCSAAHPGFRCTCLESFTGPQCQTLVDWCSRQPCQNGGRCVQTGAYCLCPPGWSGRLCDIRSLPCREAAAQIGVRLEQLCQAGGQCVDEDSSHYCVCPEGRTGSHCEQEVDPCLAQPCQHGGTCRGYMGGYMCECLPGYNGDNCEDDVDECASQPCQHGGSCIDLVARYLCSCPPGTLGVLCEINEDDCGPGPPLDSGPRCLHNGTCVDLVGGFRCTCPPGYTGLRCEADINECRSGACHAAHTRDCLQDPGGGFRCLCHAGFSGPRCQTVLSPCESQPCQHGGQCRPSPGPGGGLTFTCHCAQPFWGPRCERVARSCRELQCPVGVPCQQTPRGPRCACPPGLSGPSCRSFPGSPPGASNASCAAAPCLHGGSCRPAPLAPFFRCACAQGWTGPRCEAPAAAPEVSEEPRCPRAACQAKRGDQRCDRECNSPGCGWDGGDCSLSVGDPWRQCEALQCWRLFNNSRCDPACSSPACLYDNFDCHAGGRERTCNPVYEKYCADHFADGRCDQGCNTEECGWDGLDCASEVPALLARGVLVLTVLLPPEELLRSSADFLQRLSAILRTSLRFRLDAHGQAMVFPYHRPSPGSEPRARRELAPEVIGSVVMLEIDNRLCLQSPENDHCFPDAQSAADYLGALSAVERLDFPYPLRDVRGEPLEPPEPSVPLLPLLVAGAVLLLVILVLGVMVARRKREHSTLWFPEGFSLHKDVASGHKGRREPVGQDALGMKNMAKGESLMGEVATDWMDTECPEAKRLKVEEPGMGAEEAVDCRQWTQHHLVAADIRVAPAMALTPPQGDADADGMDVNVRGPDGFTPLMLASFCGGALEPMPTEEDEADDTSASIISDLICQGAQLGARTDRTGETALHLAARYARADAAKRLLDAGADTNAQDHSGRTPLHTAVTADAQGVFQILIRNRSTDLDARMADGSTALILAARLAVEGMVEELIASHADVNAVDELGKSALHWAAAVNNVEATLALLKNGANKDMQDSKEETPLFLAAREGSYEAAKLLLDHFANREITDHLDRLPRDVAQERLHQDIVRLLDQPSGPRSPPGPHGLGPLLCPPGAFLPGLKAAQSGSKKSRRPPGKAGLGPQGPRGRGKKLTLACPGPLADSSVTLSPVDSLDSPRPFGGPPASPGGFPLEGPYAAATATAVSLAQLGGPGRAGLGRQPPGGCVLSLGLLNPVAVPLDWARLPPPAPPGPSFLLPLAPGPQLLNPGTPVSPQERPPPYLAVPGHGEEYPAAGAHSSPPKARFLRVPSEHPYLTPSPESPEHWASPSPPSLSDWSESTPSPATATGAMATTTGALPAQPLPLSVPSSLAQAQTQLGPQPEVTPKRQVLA
Pro-neuregulin-1, membrane-bound isoform (Homo sapiens), sequence (Q02297 whole entry, looked up, the tested form may be a part, canonical isoform): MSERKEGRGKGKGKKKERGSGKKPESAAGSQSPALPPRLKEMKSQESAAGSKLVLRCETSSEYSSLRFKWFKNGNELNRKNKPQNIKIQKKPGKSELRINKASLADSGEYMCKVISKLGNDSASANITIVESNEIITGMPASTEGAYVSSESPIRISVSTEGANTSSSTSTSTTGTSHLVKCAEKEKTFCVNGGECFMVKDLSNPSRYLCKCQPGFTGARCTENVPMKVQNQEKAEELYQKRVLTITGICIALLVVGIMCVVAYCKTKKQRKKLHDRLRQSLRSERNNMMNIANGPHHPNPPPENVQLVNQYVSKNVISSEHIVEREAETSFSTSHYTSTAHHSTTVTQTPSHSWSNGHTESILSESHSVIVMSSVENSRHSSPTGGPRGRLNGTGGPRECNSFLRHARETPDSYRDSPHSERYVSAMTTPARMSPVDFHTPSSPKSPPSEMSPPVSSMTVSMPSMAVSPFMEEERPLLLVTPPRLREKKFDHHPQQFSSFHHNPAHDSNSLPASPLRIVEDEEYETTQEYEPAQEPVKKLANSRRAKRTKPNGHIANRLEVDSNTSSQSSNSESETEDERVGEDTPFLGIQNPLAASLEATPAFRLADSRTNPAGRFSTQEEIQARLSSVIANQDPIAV
Torsin-1A-interacting protein 2 (Homo sapiens), sequence (Q8NFQ8 whole entry, looked up): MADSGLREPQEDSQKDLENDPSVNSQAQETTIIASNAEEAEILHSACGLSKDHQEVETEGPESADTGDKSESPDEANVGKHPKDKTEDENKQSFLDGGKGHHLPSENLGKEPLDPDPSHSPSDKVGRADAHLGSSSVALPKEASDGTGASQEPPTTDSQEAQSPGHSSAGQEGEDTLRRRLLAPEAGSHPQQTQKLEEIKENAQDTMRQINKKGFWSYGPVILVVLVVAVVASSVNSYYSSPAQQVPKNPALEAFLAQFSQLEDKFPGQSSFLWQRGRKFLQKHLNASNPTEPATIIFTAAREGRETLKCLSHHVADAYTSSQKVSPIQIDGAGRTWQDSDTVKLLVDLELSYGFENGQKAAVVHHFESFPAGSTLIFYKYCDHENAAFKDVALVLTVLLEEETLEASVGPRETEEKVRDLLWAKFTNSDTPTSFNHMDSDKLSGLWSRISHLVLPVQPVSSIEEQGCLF

As for `CC(C)[Si]1(C(C)C)OCc2cc(-c3ccc(-c4ccc(Cl)c(Cl)c4)o3)nc(CCc3ccccc3)c21`, the composite z-score in [1] was 0.0051; in test [2] it was -0.217; in [3], -0.0332; in [4], -0.175; in [5], -0.412; in test [6], 0.572. For the same molecule, the composite z-score in [7] is 0.261; in [9], -0.0731; in [10] it was -0.201; in test [11], -0.45; in [15] it was 0.797; in [17], -0.19. Moreover, the composite z-score in [18] was 0.0365; in test [19] it was -0.428; in test [20], -0.218. In addition, the z-score was 0.999 (inactive) in test [8]; -0.773 (inactive) in test [12]; -3.07 (inactive) in test [13]; 0.952 (inactive) in [14]; 1.15 (inactive) in test [16].
With `C=C(/C(=C/C[C@@H](OC(C)=O)c1ccc(CO)o1)c1cc(C(=O)OC)ccc1OC)C(C)C`, the composite z-score was -0.245 in test [1]; -0.02 in test [2]; -0.076 in test [3]; 0.938 in test [4]; 1.18 in test [5]; 1.18 in test [6]. In addition, the composite z-score in [7] was 1.21; in [9], -0.0417; in test [10], -0.0618; in test [11] it was 0.864; in test [15] it was 1.86; in test [17], -0.0142. In addition, the composite z-score in [18] came out at 0.328; in test [19] it was 0.213; in [20], 0.358. Moreover, the z-score in [8] was -0.0698 (inactive); in test [12], 1.06 (inactive); in test [13], -0.245 (inactive); in test [14], -0.0251 (inactive); in test [16] it was -0.0453 (inactive).
Consider `C=C[C@H](C)[C@H](OC(=O)Nc1ccc(OC)cc1)c1ccc(OCCO)cc1`, for which the composite z-score was 0.284 in [1]; -0.294 in test [2]; -0.181 in test [3]; -1.65 in test [4]; -1.34 in test [5]; -0.154 in test [6]. Further, the composite z-score in test [7] is 0.834; in test [9], -0.635; in test [10], -0.0173; in test [11], -0.173; in test [15], 0.038; in test [17], -0.129. For the same molecule, the results for the composite z-score in test [18], in test [19] and in [20] were -1.14, -0.36 and -0.216, respectively. Further, the z-score in [8] was 3.14 (inactive); in test [12], 0.164 (inactive); in test [13] it was -2.2 (inactive); in test [14], -1.43 (inactive); in test [16], 2.01 (inactive).
Regarding `COCCOC(=O)N1C(=O)[C@@]2(c3cc(C#CCNC(N)=O)ccc31)[C@H](c1ccc(O)cc1)N1[C@H](c3ccccc3)[C@H](c3ccccc3)OC(=O)[C@H]1[C@@H]2C(N)=O`, the composite z-score in [1] was 0.161; in test [2], -0.412; in test [3] it was -0.161; in test [4], -0.484; in test [5], -2.04; in [6], -0.702. Besides, the composite z-score in [7] was -0.0682; in [9] it was -0.567; in test [10] it was -0.39; in test [11], -1.22; in test [15], -0.841; in test [17], -0.294. In addition, the composite z-score in test [18] is -1.99; in test [19], -1.15; in test [20], -0.406. Moreover, the z-score is 0.0283 (inactive) in test [8]; 0.878 (inactive) in test [12]; 0.0929 (inactive) in [13]; 0.374 (inactive) in test [14]; 1.04 (inactive) in test [16].
Take `COC(=O)C(CC#Cc1ccc2c(c1)[C@]1(C(=O)N2)[C@H](c2ccc(OCCO)cc2)N2[C@H](c3ccccc3)[C@H](c3ccccc3)OC(=O)[C@H]2[C@@H]1C(=O)N1CCN(c2ncccn2)CC1)C(=O)OC`: the composite z-score in test [1] was -0.505; in test [2], 1.01; in test [3], 0.0275; in test [4], 1.12; in test [5], 1.51; in test [6] it was 0.746. In addition, the composite z-score was 1.27 in test [7]; 0.643 in test [9]; 0.386 in [10]; 1.55 in test [11]; 2.31 in [15]; 0.0971 in test [17]. The composite z-score worked out at 1.36 in test [18], 1.05 in test [19] and 0.153 in [20]. Also, the z-score in [8] is 1.45 (inactive); in [12] it was 0.722 (inactive); in [13], 1.82 (inactive); in [14], 3.83 (inactive); in test [16], -0.0711 (inactive).
